# From PubChem BioAssay AID1159577 (Broad Institute, 2015)
# Among all 1,300 compounds or so, about 240 (18%) were called active. Inconclusive results (about 8%) are left out. How the calls were made is not given here. A selection follows. Entries with a potency or affinity are not part of this list.
# Test: HepG2 cell cytotoxicity, dose response, cytotoxicity control, cherry-picked samples (AID 1159577)
# Conditions: HepG2 cytotoxicity counterscreen, plate reader; series mostly up to 19.5 µM
row,Structure (SMILES),outcome
1,COc1ccc(-c2ccc3c(c2)[C@@H]2[C@@H](CCN2Cc2ccncc2)[C@@H](CO)N3)cc1,inactive
2,CO[C@@H]1CN(C)C(=O)c2ccc(NC(=O)Nc3ccc(F)cc3)cc2OC[C@@H](C)N(C(=O)c2ccc(F)cc2)C[C@H]1C,inactive
3,CC(C)CC#Cc1ccc([C@H]2[C@@H](CO)N3C(=O)CN(C(=O)Cc4ccccc4)C[C@H]23)cc1,inactive
4,C[C@H](CO)N1C[C@H](C)[C@@H](CN(C)C(=O)Nc2ccc(-c3ccccc3)cc2)OCc2ccccc2-c2c(n(C)c3ccccc23)C1=O,inactive
5,COc1ccc2c3c([nH]c2c1)[C@H](CO)N(Cc1ccccc1Cl)CC31CCN(C(C)=O)CC1,inactive
6,C[C@@H]1CN([C@H](C)CO)C(=O)c2cc(C#Cc3ccccc3F)cnc2O[C@H]1CN(C)C(=O)c1ccc2c(c1)OCO2,inactive
7,COc1ccc(-c2ccccc2[C@H]2[C@@H](C#N)N(C(=O)C3CCCC3)[C@H]2CO)cc1,inactive
8,CN1c2ccc(C3=CCCCC3)cc2[C@H]2[C@H](CCN2C(=O)C2CC2)[C@@H]1CO,inactive
9,COC(=O)c1ccc(CN2CC(=O)N3[C@H](CO)[C@@H](c4ccc(-c5ccccc5F)cc4)[C@H]3C2)cc1,inactive
10,CC(C)NC(=O)N1CCCCN2[C@H](CO)[C@@H](c3ccc(C#C[C@H](C)O)cc3)[C@@H]2C1,inactive
11,CCC(=O)N1CCC2(CC1)CN(C(=O)Nc1ccc(F)cc1)[C@@H](CO)c1c2c2ccc(OC)cc2n1C,inactive
12,C[C@H]1CN([C@@H](C)CO)C(=O)c2cc(NC(=O)Cc3cn(C)c4ccccc34)ccc2O[C@H]1CN(C)S(=O)(=O)c1cccs1,inactive
13,C[C@@H]1CN([C@H](C)CO)S(=O)(=O)c2ccc(-c3ccncc3)cc2O[C@@H]1CN(C)Cc1ccc(Oc2ccccc2)cc1,inactive
14,C[C@@H]1CN([C@H](C)CO)C(=O)c2cccc(NC(=O)Nc3cccc4ccccc34)c2O[C@@H]1CN(C)C(=O)Nc1ccc(F)cc1,inactive
15,C/C=C/c1ccc2c(c1)[C@H]1[C@H](CCN1C(=O)c1cccc(F)c1)[C@H](CO)N2,inactive
16,O=C(O)C[C@@H]1C[C@@H]2c3cc(NS(=O)(=O)c4ccccc4)ccc3O[C@@H]2[C@H](CO)O1,inactive
17,C[C@@H](NC(=O)C[C@H]1C[C@@H]2c3cc(NS(=O)(=O)c4ccc(F)cc4)ccc3O[C@@H]2[C@H](CO)O1)c1ccccc1,inactive
18,CCS(=O)(=O)N1CCC2(CC1)CN(Cc1ccc3c(c1)OCO3)[C@@H](CO)c1[nH]c3cc(OC)ccc3c12,inactive
19,CCCNC(=O)N1[C@H](C#N)[C@H](c2ccc(C#Cc3cccc(F)c3)cc2)[C@H]1CO,inactive
20,N#Cc1cccc(-c2ccc3c(c2)[C@@H]2[C@@H](CCN2Cc2cncnc2)[C@H](CO)N3)c1,inactive
21,O=C(C1CCCC1)N1CC[C@@H]2[C@H]1c1cc(-c3cccc(F)c3)ccc1N[C@@H]2CO,inactive
22,N#Cc1cccc(-c2ccc3c(c2)[C@H]2[C@H](CCN2Cc2ccncc2)[C@@H](CO)N3)c1,inactive
23,O=C(Cc1ccncc1)N1CC[C@@H]2[C@@H](CO)Nc3ccc(-c4cccc(F)c4)cc3[C@@H]21,inactive

row,Structure (SMILES),outcome
1,COc1ccc(S(=O)(=O)N(C)C[C@H]2Oc3c(NC(=O)Nc4ccc5c(c4)OCO5)cccc3C(=O)N([C@@H](C)CO)C[C@H]2C)cc1,inactive
2,CCc1nc(N2[C@H](C#N)[C@H](c3ccccc3-c3ccccc3F)[C@H]2CO)sc1C,inactive
3,COc1ccc(CN2CC3(CN(C(=O)Cc4ccccc4)C3)c3c([nH]c4cc(OC)ccc34)[C@H]2CO)cc1,inactive
4,CO[C@H]1CN(C)C(=O)c2ccc(NC(=O)Nc3cc(F)ccc3F)cc2OC[C@@H](C)N(C)C[C@H]1C,inactive
5,COc1ccc2c3c(n(C)c2c1)[C@H](CO)N(C(=O)CC1CC1)CC31CCN(Cc2nccs2)CC1,inactive
6,Cc1ccccc1S(=O)(=O)N1[C@H](C#N)[C@H](c2ccc(C#CC3CCCC3)cc2)[C@@H]1CO,inactive
7,CN1c2ccc(C#Cc3cccnc3)cc2[C@@H]2[C@@H](CCN2S(=O)(=O)c2ccccc2F)[C@@H]1CO,inactive
8,Cc1ccc(S(=O)(=O)N(C)C[C@H]2OCc3ccccc3-c3c(n(C)c4ccccc34)C(=O)N([C@@H](C)CO)C[C@@H]2C)cc1,inactive
9,N#Cc1ccc(-c2ccc(C3[C@@H]4CN(S(=O)(=O)c5ccc(F)cc5)C[C@H]3N4)cc2)cc1 (stereo not given in full),inactive
10,O=S(=O)(c1ccc(F)cc1)N1C[C@@H]2N[C@H](C1)C2c1ccc(-c2ccc(F)cc2)cc1 (stereo not given in full),inactive
11,Cc1ccc(S(=O)(=O)N2C[C@@H]3N[C@H](C2)C3c2ccc(-c3ccncc3)cc2)cc1 (stereo not given in full),inactive
12,O=S(=O)(c1ccc(-c2ccccc2)cc1)N1C[C@@H]2N[C@H](C1)[C@@H]2c1ccc(-c2cccnc2)cc1,inactive
13,Cc1ccc(-c2ccc(C3[C@@H]4CN(S(=O)(=O)c5ccccc5)C[C@H]3N4)cc2)cc1 (stereo not given in full),inactive
14,Cn1cnc(S(=O)(=O)N2C[C@@H]3N[C@H](C2)C3c2ccc(-c3ccccc3F)cc2)c1 (stereo not given in full),inactive
15,COc1cccc(-c2ccc3c(c2)[C@H]2[C@H](CCN2C(=O)C2CCCC2)[C@H](CO)N3)c1,inactive
16,COc1ccc2c3c(n(C)c2c1)[C@@H](CO)N(C(=O)c1ccc(F)cc1)CC31CCN(C(=O)Nc2ccc(F)cc2)CC1,inactive
17,COc1ccc(NC(=O)N(C)C[C@@H]2Oc3cc(-c4ccc(C)cc4)ccc3S(=O)(=O)N([C@@H](C)CO)C[C@@H]2C)cc1,inactive
18,COc1ccc(C#Cc2ccc3c(c2)[C@H]2[C@H](CCN2C(=O)C2CCC2)[C@H](CO)N3)cc1,inactive
19,OC[C@@H]1CC[C@@H]2O[C@H](CCc3ccc(C#CCc4ccccc4)cc3)[C@H](n3cc(-c4ccccc4)nn3)C[C@@H]2O1,inactive
20,C[C@@H]1CN([C@H](C)CO)C(=O)c2cccc(NC(=O)Nc3cccc4ccccc34)c2O[C@H]1CN(C)C(=O)NC1CCCCC1,inactive
21,CCCNC(=O)N1CC(=O)N2[C@@H](CO)[C@@H](c3ccc(C#Cc4cccc(OC)c4)cc3)[C@@H]2C1,inactive
22,COc1cccc(S(=O)(=O)N(C)C[C@@H]2Oc3ncc(C#Cc4ccc(OC)c(OC)c4)cc3C(=O)N([C@H](C)CO)C[C@@H]2C)c1,inactive
